“And” between values parts separate entries of the source, which are not always exact repeats. Equal entries are not always repeated. Results filed as inconclusive are left out. The source made the active and inactive calls. How the source made its calls, unless noted: active means hit-call score of the fitted dose curve at least 0.9, where 1 is the maximum; inactive means score below 0.9.

The nature of experiment [1]: TAMU_PeakParms_SingleDonor1434_Chronotropy: Texas A&M University (TAMU) 1.5-hr Human Induced Pluripotent Stem Cell (iPSC)-derived Cardiomyocytes Calcium (Ca+2) Flux Assay for Cardiotoxicity: Chronotropy (changes in peak frequency) (AID 2284217). The following applies: actives raise or lower the signal. The method in brief: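 iPSC-CMs, donor 1434; 4 conc (0.2–100 uM), 0.5% v/v DMSO, 90 min, 37C/5% CO2; Ca2+ flux fluorescence → peak.freq.avg; peak.freq.avg = 0 dropped; bidirectional fit vs DMSO; EC05 POD.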

A short description of experiment [2]: CCTE_Shafer_MEA_dev_AB: CCTE's Alamar Blue Assay for Cytotoxicity in the Neural Network Formation Assay, Shafer Lab (AID 2284083; active means hit-call score of the fitted dose curve at least 0.9, where 1 is the maximum;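 further: resazurin reduction fluorescence as viability of cultured neurons; twelve days of exposure from plating with re-dosing on DIV 5 and 9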). The method in brief: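 Rat cortical primary cultures, 1.5 x 10^5 cells/well on MEA; continuous compound exposure over 12 days of network development, re-dosed with full medium change DIV 5 and 9. Alamar Blue fluorescence; loss of signal = cytotoxicity vs DMSO baseline.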

Experiment [3] can be described thus: CCTE_Shafer_MEA_acute_LDH: CCTE's Lactate Dehydrogenase Assay for Cytotoxicity in the Neural Acute Assay, Shafer Lab (AID 2284086; active means hit-call score of the fitted dose curve at least 0.9, where 1 is the maximum;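 further: active means LDH release rises above DMSO vehicle level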). In short, it runs like this: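 LDH released during 40 min compound exposure of primary rat cortical cultures, quantified by absorbance at 490 nm in collected medium. Fitting direction positive versus DMSO vehicle.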
Experiment [4] is described as follows: CCTE_Shafer_MEA_dev_mutual_information_norm: CCTE's Neural Network Formation Assay for Mutual Information Normalization, Shafer Lab (AID 2284091).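 On AC50: mutual information between electrodes summarised as area under curve across four recording days; potency is for a decrease in mutual information relative to DMSO.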 The method in brief:
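Exposure of primary rat cortical neurons began at plating and ran to DIV 12, with full media and treatment renewal after DIV 5 and 9 recordings. Mutual information AUC (DIV 5–12) was analysed for loss versus DMSO.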

Experiment [5] in a line: CCTE_Shafer_MEA_dev_correlation_coefficient_mean: CCTE's Neural Network Formation Assay for Mean Correlation Coefficient, Shafer Lab (AID 2284093).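 On AC50: well mean pairwise spike train correlation integrated as AUC over recording days 5 to 12; potency fitted for loss of correlation relative to DMSO vehicle wells.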 The method in brief:
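Rat cortical cultures, 1.5 x 10^5 cells/well, dosed from day 0 for 12 days. Spontaneous spikes recorded DIV 5/7/9/12; electrode-pair correlation coefficients averaged, AUC taken. Fit in loss direction vs DMSO.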

The nature of experiment [6]: IUF_NPC1b_proliferation_BrdU_72hr: Leibniz Research Institute for Environmental Medicine (IUF) 72-hour Neural Progenitor Cell Bromodeoxyuridine (BrdU) Proliferation Assay (NPC1b) (AID 2284207). In short, it runs like this: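 Neural progenitor spheres of human fetal origin are treated for three days; BrdU added for the last 16 h is quantified by luminescence ELISA, with DMSO as baseline and EGF/FGF omission as positive control.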

Experiment [7] in a line: IUF_NPC1a_proliferation_area_72hr: Leibniz Research Institute for Environmental Medicine (IUF) 72-hour Neural Progenitor Cell Proliferation Area Assay (NPC1a) (AID 2284208). The method in brief:
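Read-out: increase in sphere area over 72 h by automated phase-contrast imaging, fitted in positive direction versus DMSO baseline. One hNPC sphere (0.25-0.35 mm) per well in EGF/FGF medium; growth-factor withdrawal served as positive control.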

Experiment [8] is described as follows: IUF_NPC1_viability_72hr: Viability Assessment at 72 hours in the Leibniz Research Institute for Environmental Medicine (IUF) Neural Progenitor Cell Proliferation Assay (NPC1) (AID 2284209). In short, it runs like this: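 Viability was measured by resazurin-to-resorufin fluorescence (alamar blue) after 72 h of continuous exposure without compound renewal. Each well held one hNPC sphere (gestational week 16-19 fetal cortex, 0.25-0.35 mm) cultured in EGF/FGF proliferation medium at 37C and pH 7.2-7.6.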

The nature of experiment [9]: CCTE_Mundy_HCI_Cortical_Synap_Neur_Matur_NeuriteSpotCountPerNeuriteLength: CCTE's Synaptogenesis and Neurite Maturation Assay in rat cortical cells for Neurite Spot Count per Neurite Length, Mundy Lab (AID 2284210). The method in brief:
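Neurite-associated synapse density (synaptophysin puncta per unit neurite length) is measured by fluorescence high-content imaging in rat cortical cultures treated from DIV 7 and fixed at DIV 12, with DMSO as negative control.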

Experiment [10] can be described thus: CCTE_Mundy_HCI_Cortical_Synap_Neur_Matur_BPCount: CCTE's Synaptogenesis and Neurite Maturation Assay in rat cortical cells for Branch Point Count, Mundy Lab (AID 2284211). The method in brief: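 HCI read-out of branch points from MAP2/synaptophysin/Hoechst immunofluorescence; rat cortical cultures, AraC DIV 5, dosing DIV 7, fixed DIV 12; fit in positive direction vs DMSO baseline.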

The nature of experiment [11]: CCTE_Mundy_HCI_Cortical_NOG_NeuriteCount: CCTE's Neurite Outgrowth Assay in rat cortical cells for Neurite Count, Mundy Lab (AID 2284212).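 Further: cells fixed about two days after chemical exposure began.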 The method in brief: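 Rat cortical primary cells; compound added 2 h post-plating, 1/10 dilution of working solution. Anti-betaIII-tubulin/AF488 ICC; ArrayScan neurite count vs DMSO.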
The nature of experiment [12]: CCTE_Mundy_HCI_Cortical_NOG_NeuriteLength: CCTE's Neurite Outgrowth Assay in rat cortical cells for Neurite Length, Mundy Lab (AID 2284213).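 On AC50: neurites imaged about 48 to 50 h after chemical exposure began.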 In short, it runs like this:
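First, rat primary cortical cells were plated and, 2 h later, given test chemical as a 1/10 dilution. Finally, βIII-tubulin immunostaining enabled automated imaging of neurite length.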

Experiment [13] can be described thus: CCTE_Mundy_HCI_Cortical_Synap_Neur_Matur_NeuriteLength: CCTE's Synaptogenesis and Neurite Maturation Assay in rat cortical cells for Neurite Length, Mundy Lab (AID 2284214). The method in brief:
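Neurite length quantified by automated high-content imaging of MAP2, synaptophysin and Hoechst staining. Rat cortical cells received chemical from DIV 7 to DIV 12 […], glial growth arrested by AraC at DIV 5; DMSO baseline.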

Experiment [14] is described as follows: CCTE_Mundy_HCI_Cortical_Synap_Neur_Matur_NeuriteSpotCountPerNeuron: CCTE's Synaptogenesis and Neurite Maturation Assay in rat cortical cells for Neurite Spot Count per Neuron Count, Mundy Lab (AID 2284215). In short, it runs like this:
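Rat primary cortical cells received AraC at DIV 5, then chemicals with a media change at DIV 7, and were fixed at DIV 12. Synaptophysin puncta on MAP2-stained neurites per neuron were counted by high-content imaging, fitted relative to DMSO.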

Experiment [15] in a line: CCTE_Mundy_HCI_Cortical_Synap_Neur_Matur_SynapseCount: CCTE's Synaptogenesis and Neurite Maturation Assay in rat cortical cells for Synapse Count, Mundy Lab (AID 2284218). In short, it runs like this:
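High-content imaging of synaptophysin puncta per MAP2-positive neuron (Hoechst nuclei) in rat cortical cells exposed DIV 7–12 after glial arrest with AraC at DIV 5; decrease relative to DMSO scored.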

Experiment [16] is described as follows: UKN2_HCS_IMR90_neural_migration: University of Konstanz (UKN) Leist Lab Neural Crest Cell Migration Assay in human induced IMR90 Pluripotent Stem Cells (UKN2) (AID 2284204). The note with it: actives raise or lower the signal. The method in brief:
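Using a 96-well stopper format with PLO/laminin/fibronectin coating, neural crest cells from iPSC migrate in cytokine-supplemented N2-S medium; after 24 h, chemicals are applied for a further 24 h, then cells are imaged after dye staining.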

A short description of experiment [17]: CCTE_Shafer_MEA_acute_AB: CCTE's Alamar Blue Assay for Cytotoxicity in the Neural Acute Assay, Shafer Lab (AID 2284069; active means hit-call score of the fitted dose curve at least 0.9, where 1 is the maximum;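 further: active compounds lower the viability signal compared with DMSO wells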). The method in brief:
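Read-out: resazurin fluorescence (ex 544, em 590 nm) after CTB reagent at 1:6 dilution in fresh media. Cells: primary rat cortical neuron networks, DIV 13 or 15, chemically exposed on MEA plates; DMSO as negative control/baseline.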

Experiment [18] in a line: UKN5_HCS_SBAD2_neurite_outgrowth: University of Konstanz (UKN) Leist Lab Neurite Outgrowth Assay in human iPSC-derived immature Dorsal Root Ganglia Neurons (UKN5) (AID 2284070). The following applies: actives raise or lower the signal. In short, it runs like this: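 Neurite area from calcein-AM high-content images after 24 h exposure (staining included), with H-33342 for viability, fitted both directions against DMSO. Cells: thawed immature SBAD2 peripheral neurons, 100.000 cells/cm2, with CHIR99021, SU5402, DAPT; dosing 1 h after seeding.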

Experiment [19] is described as follows: UKN4_HCS_LUHMES_neurite_outgrowth: University of Konstanz (UKN) Leist Lab Neurite Outgrowth Assay in human LUHMES cells (UKN4) (AID 2284206). The following applies: actives raise or lower the signal. In short, it runs like this:
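After 24 h compound treatment beginning shortly after replating of 2-day-differentiated LUHMES cells, calcein-AM and H-33342 live staining allowed high-content imaging of neurite area and viability. Fitted bidirectionally against DMSO.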

The nature of experiment [20]: CCTE_Mundy_HCI_hN2_NOG_NeuriteCount: CCTE's Neurite Outgrowth Assay in human hN2 cells for Neurite Count, Mundy Lab (AID 2284219; active means hit-call score of the fitted dose curve at least 0.9, where 1 is the maximum). In short, it runs like this:
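In this morphology assay, hNP1-derived neurons received test chemical 2 h post-plating and were fixed two days later in warm paraformaldehyde/sucrose containing Hoechst 33342. Neurites, labelled by rabbit anti-βIII-tubulin (1:800) and Alexa Fluor-488 (1:500), were counted automatically.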

Turning to `CC(C)NCC(O)COc1ccc(CC(N)=O)cc1` (configuration not stated), the result in [1] was inactive.

Regarding `COCCc1ccc(OCC(O)CNC(C)C)cc1` (configuration not stated), the compound was classed as inactive in [2], in [3], in experiment [4], in experiment [5], in [6] and in experiment [7]. Moreover, the call in experiment [8], in experiment [9], in [10], in experiment [11], in [12] and in experiment [13] was inactive. Besides, the compound was classed as inactive in experiment [14] and in experiment [15].

In the case of `COCCOCCOCCO`, the result in [2], in experiment [4], in [5], in [16], in experiment [6] and in experiment [7] was inactive. Further, the result in [8], in experiment [9], in experiment [10], in experiment [11], in [12] and in experiment [13] was inactive. Further, the outcome in [14] and in experiment [15] was inactive.

With `Oc1c(Cl)cc(Cl)c(Cl)c1Cc1c(O)c(Cl)cc(Cl)c1Cl`, the outcome in experiment [17], in [3], in [8], in [9] and in [1] was inactive. Further, the half-maximal activity concentration (AC50) in experiment [18] is 78 µM (active); in [2] it was 8.76 µM (active) and 3.54 µM (active); in experiment [4], 578 nM (active) and 302 nM (active); in [5], 765 nM (active) and 832 nM (active); in [16] it was 0.885 µM (active); in experiment [19], 7.47 µM (active). For the same compound, the concentration at half-maximal activity (AC50) in [6] was 13.4 µM (active); in experiment [7], 17.6 µM (active); in experiment [10], 8.53 µM (active); in [11], 31 µM (active); in experiment [12], 23.1 µM (active); in [13] it was 13.4 µM (active). Further, the AC50 is 9.95 µM (active) in experiment [14], 13.1 µM (active) in experiment [15] and 1.42 µM (active) in experiment [20].

Take `CN(C)CCOC(C)(c1ccccc1)c1ccccn1` (configuration not stated): the outcome in [2], in [4], in [5], in [6], in [7] and in experiment [8] was inactive. The call in experiment [9], in experiment [10], in experiment [11], in experiment [12], in experiment [13] and in experiment [14] was inactive. Further, in experiment [15], the compound was called inactive.

On to `CCCCCCC(CO)CCCC` (configuration not stated), for which the result in experiment [3] was inactive.

In the case of `FC(F)(F)COCC(F)(F)F`, the compound was classed as inactive in [4] and in [5].

`CC1(C)CCC[C@]2(C)[C@H]3CCO[C@]3(C)CC[C@@H]12`: the compound was called inactive in experiment [3].

In the case of `O=C(Nc1ccc2c(O)c(N=Nc3ccc(N=Nc4ccc(S(=O)(=O)O)cc4)cc3)c(S(=O)(=O)O)cc2c1)c1ccccc1`, the result in experiment [3] was inactive.

Regarding `CS(=O)(=O)OCCCCOS(C)(=O)=O`, the compound was called inactive in experiment [2], in experiment [4] and in experiment [5].

In the case of `CN(C)C(=S)SC(=S)N(C)C`, the compound was called inactive in experiment [3].

Regarding `C=CC(C)(O)CCC=C(C)C` (configuration not stated), in [3], the compound was called inactive.
